KCNQ2 pot: potentiators of rat KCNQ2 potassium channel | Potassium voltage-gated channel subfamily KQT member 2 (Rattus norvegicus), O88943 | CHO-K1 KCNQ2, FluxOR thallium flux fluorescence; hits give high values | B-score at 10 µM | 0.54% of 310,000 active;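 active = fluorescence ratio B-score at least 3 SD of library B-scores, with initial fluorescence B-score within 3 of them, cut at about 5.3 in these data; same plate scores as AID 2156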;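 note: B-score of peak minus minimum over baseline fluorescence ratio after K+ and Tl+ stimulus; positive B-score means potentiation of KCNQ2 with more thallium influx and brighter signal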
KCNQ2 inh: rat KCNQ2 potassium channel inhibitors, primary screen, cell-based, CHO-K1, FluxOR thallium flux, B-score; B-score at 10 µM; 1.1% of 310,000 active; 20 min; hits give low values;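 active = fluorescence ratio B-score at most minus 3 library SDs, with starting brightness B-score within 2 library SDs, cut at about -5.5 in these data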
Kir21 conf inh: mouse Kir2.1 channel blockers, retest, confirmation, cell-based, FluxOR thallium flux, duplicate | Tl flux remaining, % of negative control (hits give low values), % at 10 µM | 41% of 2,300 active | shares compounds with KCNQ2 pot | Kir2.1-expressing cells, FluxOR thallium flux fluorescence; hits give low values;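 active = Primary-screen hit whose thallium flux fell at least 3 control SD below untreated wells in both duplicates, with normal baseline fluorescence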;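 note: 0% = blank wells without stimulus and 100% = stimulated no-compound controls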
Target sequence (P35561 whole entry, looked up): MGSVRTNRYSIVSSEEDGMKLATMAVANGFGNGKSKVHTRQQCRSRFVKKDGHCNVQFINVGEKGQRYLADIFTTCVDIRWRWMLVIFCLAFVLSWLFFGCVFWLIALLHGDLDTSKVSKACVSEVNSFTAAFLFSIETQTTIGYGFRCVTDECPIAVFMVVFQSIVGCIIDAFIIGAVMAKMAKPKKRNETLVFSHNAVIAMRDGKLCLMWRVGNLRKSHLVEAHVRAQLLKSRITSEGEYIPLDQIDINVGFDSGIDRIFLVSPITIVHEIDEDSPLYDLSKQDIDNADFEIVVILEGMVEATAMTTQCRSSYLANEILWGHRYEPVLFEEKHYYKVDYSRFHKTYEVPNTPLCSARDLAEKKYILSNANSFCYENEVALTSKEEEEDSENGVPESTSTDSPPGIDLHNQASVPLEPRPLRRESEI
HEK293 ctr: counter-screen for Kir2.1 inhibitors: effect in parental HEK293 cells | shares compounds with KCNQ2 pot | FluxOR thallium flux fluorescence; 0% = unstimulated blank wells | FluxOR signal as % of negative control (100 = no effect), % at 10 µM | 19% of 2,300 active | AID 2105;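 active = dye signal at least 3 control SD above or below untreated wells in both duplicates, raw fluorescence within 3, either direction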;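 note: percent is based on the flux ratio of peak minus minimum fluorescence over baseline F0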
CHO-K1 Tl ctr: nonspecific thallium flux increase in parental CHO-K1, confirmation, counter-screen for KCNQ2 potentiator project, cell-based, FluxOR thallium flux, duplicate; shares compounds with KCNQ2 pot; activity increase over 3SD of controls, % at 10 µM; 43% of 1,200 active; AID 2282, 2010; parental CHO-K1 cells, FluxOR thallium flux fluorescence; zero = vehicle mean+3SD, 100% = vehicle-minus-blank window;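 active = signal rise of at least 3 SD above the untreated control mean, in both duplicate wells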;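 note: counter screen of KCNQ2 potentiator hits so any rise reflects channel-independent effects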
KCNQ1 pot spec: human KCNQ1 channel potentiation off-target, confirmation, selectivity assay for KCNQ2 potentiator project, cell-based, CHO, FluxOR thallium flux | shares compounds with KCNQ2 pot | CHO KCNQ1 stable, FluxOR thallium flux fluorescence; beyond 3SD, as % of vehicle-control signal | activation over 3SD threshold, % at 10 µM | 28% of 1,200 active | AID 2283, 2010;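 active = fluorescence ratio rise of at least 3 SD of vehicle wells above their mean, in both replicate wells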;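 note: 0% = vehicle mean plus 3 SD and 100% = vehicle minus unstimulated blank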
KCNQ2 pot confirm: rat KCNQ2 channel potentiators, confirmation, cell-based, CHO, FluxOR thallium flux, duplicate. CHO-KCNQ2 cells, FluxOR thallium flux fluorescence. 68% of 1,200 active. potentiation, less the hit threshold, % at 10 µM. AID 2287, 2010. shares compounds with KCNQ2 pot;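 active = fluorescence ratio rising 3 SD or more over the vehicle control mean in both replicates, plus primary screen hit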;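 note: peak minus minimum thallium fluorescence divided by baseline after K/Tl stimulus; 0% = vehicle mean plus 3 SD and 100% = vehicle minus unstimulated blank difference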
Kir2-1 sel: mouse Kir2.1 channel activation off-target, confirmation, selectivity assay for KCNQ2 potentiator project, cell-based, HEK293, FluxOR thallium flux | 2% of 1,200 active | shares compounds with KCNQ2 pot | activity over 3SD threshold, % at 10 µM | HEK293 Kir2.1, FluxOR thallium flux fluorescence;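 active = fluorescence ratio rise of at least 3 SD above the vehicle-control mean, seen in both replicates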;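 note: 0% = vehicle mean plus 3 SD and 100% = vehicle minus no-stimulus blank window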
* = called active by the depositor; i = inactive; . = no result shown. This is a sample that favours compounds with a hit; in the whole collection about 1.6% have one here.

SMILES	KCNQ2 pot	KCNQ2 inh	Kir21 conf inh	HEK293 ctr	others
O=C1Nc2ccccc2/C1=C/c1cnc[nH]1	1.4	i	.	.
[N-]=[N+]=NCCN1CCC(O)CCC1=O (centres undefined)	0.02	i	.	.
CNCC(O)c1cc(OCc2ccccc2)c(OCc2ccccc2)cc1F (centres undefined)	.	i	40%*	72%*
COc1ccc(Br)cc1CNCCc1ccc2c(c1)OCO2	.	i	.	.
C=CCn1c(O)c(C(CC)=NCC2CCCO2)c(=O)[nH]c1=O (centres undefined)	0.06	i	.	.

Assay outcomes (PubChem BioAssay)
